This note sets out measurements from article PMC12136788.

B1: chr11:101890673:101891278:-|three_prime_utr|ENSG00000187151|control|control|control (ssRNA)
RNA: GGGAGUUCUACAGUCCGACGAUCGUAAUGCAAGUUCUACAAUGAUAAUAUAUUAAAGAUUUUUAAAAGUUUAUCUUUUCACUUAGUGUUUCAAACAUAUUAGGCAAAAUUUAACUGUAGAUGGCAUUUAGAUGUUAUGAGUUUCAACAGAGGAUUGAGCAUCA
B2: chr17:32711987:32712195:-|CDS|ENSG00000176658|control|control|control (ssRNA)
RNA: GGGAGUUCUACAGUCCGACGAUCUCCUUCAGACAAAGAGGCUGUCAAGAAACUAAUUGAACGGUGUGGUUUUCAGGAUGAUGUAGCUUAUGGGAAGACCAAAAUUUUCAUUCGAACACCCCGAACAUUGUUUACCUUGGAAGACAACAGAGGAUUGAGCAUCA
B3: chr12:293013:293114:-|CDS|ENSG00000073614|unk|FALSE|bound_elsewhere (ssRNA)
RNA: GGGAGUUCUACAGUCCGACGAUCACUAAAAGUGAAAGGAAAGGACUCUUCAGAGAAGAAACGGAAACGGAAGCUAGAAAAGGUAGAGCAACUUUUUGGAGAAGGAAAACAGAAGUCCAAGGAGUUAAAGAAAAUGGACAAACCCAACAGAGGAUUGAGCAUCA
B4: chr1:228098150:228098251:+|3pUTR|ENSG00000143761|msi1_unk|total|mutant (ssRNA)
RNA: GGGAGUUCUACAGUCCGACGAUCGCACCGUGCUGUAAAUGUGGCAGACGCAGCCUGCGGCCAGGCUUUUUAUUUAAUGUAAACCGUUUUUGUUUCCAAUGAGGCAGUUUCUGGUACUCCUAUGCAAUAUUACUCAGCUUUUUUCAACAGAGGAUUGAGCAUCA
B5: chr7:50445662:50445763:-|CDS|ENSG00000132436|msi1|FALSE|unique (ssRNA)
RNA: GGGAGUUCUACAGUCCGACGAUCGUUAUCUCAACGGGGAGAUGGUGAGCAUGAAUCUUCUAGAAGGAUAAAAACAGAAUUUUUAGUUCAAUUAGAUGGAGCAACAACAUCUUCUGAAGAUCGUAUCCUAGUGGUGGGAGCAACCAACAGAGGAUUGAGCAUCA
B6: chr17:81921741:81921842:-|3pUTR|ENSG00000197063|msi1|FALSE|unique (ssRNA)
RNA: GGGAGUUCUACAGUCCGACGAUCAAUUAUAUGUUUAAAAGUUAAAGAAAAAAGAGCUGCAGAGUAUUUAUAAAACUGUCUUUUAGAAAAAAAACAAGCAAGAAGACCAUUUGACCAUAUGAAUGGAAAAGGGAAGAAAGUAUACAACAGAGGAUUGAGCAUCA
B7: chr9:122240152:122240253:-|3pUTR|ENSG00000119446|msi1|FALSE|unique (ssRNA)
RNA: GGGAGUUCUACAGUCCGACGAUCCUUCUUGGAGUAUAGAAUUCACCAUUUUAUCCGUAAGUCUUCAAAGGAUUAUGGUGGACUAGAACUUACAUAGUGCAAAAUAGUCUUCUAUUUUUAAUAGGAACUUAGAAAAAACUUAGACAACAGAGGAUUGAGCAUCA
B8: ENSG00000198589:be:win_8701|3pUTR|ENSG00000198589|bound_else_gene|NA|bound_elsewhere_windowed (ssRNA)
RNA: GGGAGUUCUACAGUCCGACGAUCUGUAGUCUUUGCUUGACUUUUUUGGGGGGGAUUAGCAAAGCAGAAAACUGGCUGCUGGGUUCUGUAGUUUUAAAAAAUCUAUAUUUUUAGUCAUAAUGAGAAGUCUAUUUUCACCAAUUACAACAGAGGAUUGAGCAUCA
B9: chr21:43695798:43695899:+|3pUTR|ENSG00000160208|msi1|FALSE|unique (ssRNA)
RNA: GGGAGUUCUACAGUCCGACGAUCACAAUAUUUUGUAAAAUGAUGCUUCCCCCUUCUCCAUGGUCUAGUCAAUUUUGUACAAUUAGGUAUCUGACUUUACAAGUUUGUUAUCCUUUCUAAUUUUUACUGAACUGAAAGCACAAACAACAGAGGAUUGAGCAUCA
B10: ENSG00000120802:stop:overlap|stop_codon|ENSG00000120802|stop_codon|NA|stop_codon (ssRNA)
RNA: GGGAGUUCUACAGUCCGACGAUCGUGGAACAUUAUUUGGAGGAGAAGUAUGCAAAGUAAUUAAAAAGCGUGGAAAUAAACACUAGUAAAAUUAAGGACAAAAAGACAUCUAUCUUAUCUUUCAGGUACUUUAUGCCAACAUUUCAACAGAGGAUUGAGCAUCA
B11: chr12:123662440:123662541:+|3pUTR|ENSG00000111358|unk|FALSE|unique (ssRNA)
RNA: GGGAGUUCUACAGUCCGACGAUCAAUGGAAAUCACAAUUUUAAGUCUAGGAAAUAAAGUAUUAUAUAUACUUUCAAACAAGCUAGCAAGGCUUUUAUUAUUACUUUUUUAUUUGAAAUAUCUUAUAUAUUUGGUUAGUUCUGUCAACAGAGGAUUGAGCAUCA
B12: chr6:119178661:119178762:-|3pUTR|ENSG00000111885|msi1|FALSE|unique (ssRNA)
RNA: GGGAGUUCUACAGUCCGACGAUCGAAAGAAGCUUUGCCAAUUUUACUUAUUCGUGAUCAAUCAAGGAAAAUCUAAUAAAUUUUAGGCCAAAUAAGAAUAUAGCAUAUUUAGUAUGGUUAUAGUCAACACAGAGAUCACAACUUCAACAGAGGAUUGAGCAUCA
B13: chr4:150265445:150265561:-|3pUTR|ENSG00000198589|unk|total|mutant (ssRNA)
RNA: GGGAGUUCUACAGUCCGACGAUCGGAUCCGCAAAGCAGAAAACUGGCUGCUGGGUUCUGCCGUUUUAAAAAAUCUAUAUUUUCCGUCAUAAUGAGAAGUCUAUUUUCACCAAUUAUGGAAACAUACAGUGGAGCAAGUAAACCCAACAGAGGAUUGAGCAUCA
B14: chr4:150265445:150265561:-|3pUTR|ENSG00000198589|unk|FALSE|bound_elsewhere (ssRNA)
RNA: B13 RNA with C28U, C29A, C60U, C61A, C83U, C84A
B15: chr3:121431430:121432303:-|three_prime_utr|ENSG00000051341|control|control|control (ssRNA)
RNA: GGGAGUUCUACAGUCCGACGAUCUGGAAAGAACAGAGAUUACCCUUUCACCUACCUCAGCAAAACAAACUUUCAAGUCUUGAUAGACUUAGCCUAGUAAUUUUAUAGUGAGAGUUUCAAACUAUAUAUCAGUGUCUAUAGCAUCAACAGAGGAUUGAGCAUCA
B16: chr11:22846921:22847509:-|three_prime_utr|ENSG00000255359|control|control|control (ssRNA)
RNA: GGGAGUUCUACAGUCCGACGAUCCUCCACCAUUUCGGAAAAAUAAACACAGUGCAAGUAUUUAAUAUCCAAGCUACAGGCUCUAGAAUUUUAUUAAAUGCCAUCUCUCACUACCAUAUUUUUCUUUCCUGUGGUAAACUUGAACAACAGAGGAUUGAGCAUCA
B17: chr8:74853834:74853946:+|3pUTR|ENSG00000137558|unk|FALSE|unique (ssRNA)
RNA: GGGAGUUCUACAGUCCGACGAUCAAGUGCUUUUUUUUUUCUGAAUUAAUUAGGUAUUGGUAAAAUAUAUUUUUAAAUUUAGUUAGCUUUAUAAACACAAUUAGAAUUACAAUUAAUUAACAGAGGUAUAAUUGUCUCACUUUCCAACAGAGGAUUGAGCAUCA

Positions count from the first letter of the chain named. Whole data set: some 5,800 sequences, median “enrichment r” near 0.68, cut for the highest 2% near 11. What follows is part of a selection rich in the highest values, with near analogues and random picks from the rest.

For this test, the target named is T1, UNK ZnF1-6 (called full-length) (human, UniProt Q9C0B0 30-357).
T1 sequence: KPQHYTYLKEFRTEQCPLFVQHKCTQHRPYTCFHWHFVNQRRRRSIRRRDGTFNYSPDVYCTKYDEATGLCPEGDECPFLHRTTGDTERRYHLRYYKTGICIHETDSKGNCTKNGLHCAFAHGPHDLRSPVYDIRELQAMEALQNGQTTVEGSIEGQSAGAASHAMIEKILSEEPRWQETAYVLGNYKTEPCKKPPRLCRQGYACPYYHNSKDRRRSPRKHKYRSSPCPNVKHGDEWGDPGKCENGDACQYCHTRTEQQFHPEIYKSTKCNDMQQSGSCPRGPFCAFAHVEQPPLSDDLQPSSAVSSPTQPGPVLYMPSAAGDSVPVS
Briefly: nsRBNS (natural sequence RNA bind-n-seq); RBNS binding buffer (assumed for nsRBNS): 25 mM Tris pH 7.5, 150 mM KCl, 3 mM MgCl2, 0.01% Triton X-100, 500 ug/ml BSA, 20 U/ml SUPERase-In, 4 C; UNK is unkempt and MSI1 is Musashi-1; names of the RNAs are library labels; protein concentration not given here; high values mean tight binding.
Take B1: the binding signal is 5.03 enrichment R.

The molecule B2 gave a binding signal of 0.434 enrichment R. Next, B3: 0.672 enrichment R. Under B4 stands 0.896 enrichment R; under B5, 0.853 enrichment R. Under B6 stands 2.78 enrichment R. With B7, the binding signal was determined as 41.4 enrichment R. Next, B8: 29 enrichment R; B9: 1.9 enrichment R; B10: 1.07 enrichment R. Molecule B11 displayed a binding signal of 12.5 enrichment R. In turn, B12 displayed a binding signal of 2.15 enrichment R. Consider B13, for which the binding signal amounted to 0.438 enrichment R. B14 returned a binding signal of 2.4 enrichment R. Next, B15: 8.5 enrichment R; B16: 0.713 enrichment R; B17: 171 enrichment R.
